# Tested on: DYRK2
# Settings: concentration: 1 μM, replicates: in singlicate; n = 1
# 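Further: KINOMEscan kinase panel screen.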
row,Structure (SMILES),%Inh [%]
1,Cl.Cn1ccc(-c2cccc(Nc3ccnc4cc(-c5nccs5)ccc34)c2)n1 [GW525701],0
2,Nc1nc(-c2ccccn2)c(-c2ccnc3ccccc23)s1 [GW548057],9
3,CC(C)N1CCC(n2cnc(-c3ccc(F)cc3)c2-c2ccnc(N)n2)CC1 [SB-223132],0
4,Fc1cccc(COc2ccc(Nc3ncnc4cc[nH]c34)cc2Cl)c1,22
5,Cc1cc(N2CCC(NS(=O)(=O)c3ccc(F)cc3)CC2)nc(Nc2cccc(C#N)c2)n1.O=C(O)C(F)(F)F [GSK1653537],5
6,C[C@H]1CC[C@@H](C(=O)Nc2ccccc2)CN1c1cc(-c2ccc3c(N)n[nH]c3c2)nc(N)n1 [GSK2283293],7
7,CC(C)(C)c1ccc(-n2cnc3c(N)ncnc32)cc1 [SKF-97263],3
8,Cc1ccc(NC(=O)c2cccc(C#N)c2)cc1-c1ccc(C(=O)Nc2ccncc2)cc1 [GSK1398463],19
9,Fc1cccc(COc2ccc(Nc3ncnc4nn5ccccc5c34)cc2Cl)c1 [GW689066],0
10,Cn1ccc2ncnc(Oc3ccc(NC(=O)Nc4cccnc4)c(Cl)c3)c21,14
11,COc1ccc(NC(=O)c2ccc(-c3cc(-c4nnc(C)o4)ccc3C)cc2)cc1 [GW595885],4
12,CS(=O)(=O)CCNCc1ccc(-c2ccc3ncnc(Nc4ccc(OCc5ccccc5)c(Cl)c4)c3c2)o1.Cl [GW574783],0
13,CSc1ccc(NC2=C(c3ccccc3Cl)C(=O)NC2=O)cc1 [SB-342411],3
14,CCn1c(-c2ccncc2)nc2cnccc21 [SB-735216],17
15,Cn1cc(-c2ccc3c(c2)CCN3C(=O)Cc2cccc(C(F)(F)F)c2)c2c(N)ncnc21 [GSK2606414],27
16,CNc1nccc(-c2c(-c3ccc(F)cc3)ncn2CCCN2CCOCC2)n1 [SB-222516],15
17,CN1CCC(n2cnc(-c3ccc(F)cc3)c2-c2ccnc(NC3CCNCC3)n2)CC1 [SB-229482],6
18,Clc1cc(Nc2ncnc3cc[nH]c23)ccc1OCc1ccccn1,17

row,Structure (SMILES),%Inh [%]
1,COc1cc2ncnc(Nc3ccc(OCc4ccccc4Br)c(Cl)c3)c2cc1OC.Cl [GI261590],0
2,Cc1ccc(C)c(NC(=O)NCCNc2ccnc(Nc3ccc(F)cc3)n2)c1 [GSK1379878],3
3,Cl.O=S(=O)(c1cccc(F)c1)c1ccc(Nc2ncnc3cc(Br)sc23)cc1Cl [GSK306886],14
4,CCc1nc(-c2cccc(C)c2)c(-c2ccnc(NC(=O)c3ccccc3)c2)s1,10
5,FC(F)(F)c1ccc(-c2nn3ncccc3c2-c2ccnc(Nc3cccc(C(F)(F)F)c3)n2)cc1 [GW828205],31
6,Cl.c1ccc(Cn2ccc3cc(Nc4ncnc5ccccc45)ccc32)cc1 [GW275568],9
7,C[C@@H]1CCN(C(=O)CO)C[C@@H]1N(C)c1ncnc2[nH]ccc12,0
8,O=C(NCCCN1CCCC1=O)c1cnc(NCc2cc(Cl)ccc2Cl)nc1NC1CCNCC1,0
9,CSc1nn2c(=O)cc(N3CCOCC3)nc2n1Cc1cccc(Cl)c1Cl [GSK2347225],8
10,COc1ccc(Nc2nccc(N3CCC(NC(=O)c4cccc(NC(C)=O)c4)C3)n2)cc1 (stereo not drawn) [GSK1379732],7
11,Fc1cccc(COc2ccc(Nc3ncnc4sc(-c5ccc[nH]5)cc34)cc2Cl)c1 [GW707818],8
12,O=C(Nc1ccccc1)Nc1ccc(Oc2ccc3nccn3n2)cc1,70
13,CN1c2ccc(-c3ccc(C(=O)NCCO)cc3)cc2-c2[nH]ncc2S1(=O)=O,31
14,FC(F)(F)c1ccc(-c2cc(-c3c[nH]nc3-c3ccccn3)ccn2)cc1 [GW599550],0
15,Nc1nccc2scc(-c3ccc4c(c3)CCN4C(=O)Cc3cc(F)ccc3F)c12 [GSK2587663],5
16,Cn1ccc2ncnc(Nc3ccc(Oc4cccc(Cl)c4)c(Cl)c3)c21,33
17,CS(=O)(=O)CCNCc1nc(-c2ccc3ncnc(Nc4ccc(OCc5cccc(F)c5)c(Cl)c4)c3c2)cs1.Cl [GW583340],16
18,CCCc1ccc(S(=O)(=O)NC2CCN(c3ccnc(Nc4ccc(OC)cc4)n3)C2)cc1 (stereo not drawn) [GSK1379737],0

# — paper PMC5540273 (PLoS ONE, 2017)
